Compound activity from PubChem.
Only some compounds are listed: those with a hit (about 19% of all), similar ones and a draw of the others.
HT1080 IDH1KD tx: toxicity to HT-1080 IDH1 knockdown cells (counter line). Potency, µM (doses to about 46.1 µM), for the others: at the highest dose activity, negative = toxicity, usual class: cytotoxic. AID 686971. HT-1080 IDH1 knockdown viability, ATP luminescence, 48 h. hit rate 2% among 360,000;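 note: potency is the fitted concentration of half-maximal effect; 0% = DMSO wells and -100% = cell-free medium wells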
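Using the IDH1-knockdown HT-1080 line run in the same batch and compound series as the NT line, viability after 48 h at 37 °C was determined by CellTiter-Glo luminescence and expressed as % activity.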
HT1080NT lethal: kills 2HG-producing HT-1080-NT fibrosarcoma cells | HT-1080-NT fibrosarcoma viability, CellTiter-Glo ATP luminescence, 48 h | Potency, µM (top dose mostly 46.1 µM), without a hit: at the highest dose activity, negative = less viability, usual class: cytotoxic | hit rate 1.6% among 360,000 | AID 686970;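 note: NT is the 2HG producing partner of a matched IDH1 knockdown line; potency is the fitted concentration of half-maximal effect; 0% = DMSO-treated cells and -100% = media-only wells without cells; nearly all actives have a fitted effect of over 55% in size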
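Luminescent CellTiter-Glo readout after 48 hours of compound exposure at 37 degrees C defined viability of HT-1080-NT cells. Activity was normalized to DMSO wells and cell-free media wells; concentration-response curves were fitted and assigned curve classes.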
TDP1 cell noCPT: qHTS for Inhibitors of human tyrosyl-DNA phosphodiesterase 1 (TDP1): qHTS in cells in absence of CPT | DT40 Tdp1-/- hTDP1 cells, no CPT, ATP luminescence, 48 h | Potency, µM (highest dose often 46.2 µM), for the others: at the highest dose activity change, negative = growth inhibition, most hits filed as inhibitors | hit rate 15% among 420,000; note: potency is the fitted concentration of half-maximal effect; nearly all actives have a fitted effect of over 55% in size
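Growth kinetics read by CellTiter-Glo luminescence after ≥48 hr at 37 °C. Cells: DT40 Tdp1-/- stably carrying human TDP1, 400 per well, compound exposure in the absence of CPT (DMSO vehicle).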
IL-1B inflam inh: inflammasome signaling inhibition, IL-1 beta readout; THP-1 LPS/ATP IL-1B secretion, AlphaLISA, 16 h; hits give low values; activity change, % at 57.5 µM; hit rate 4.7% among 360,000; in the data active = activity change below about -50%; inconclusive = mostly about -30% to -49%
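Secreted IL-1B measured by AlphaLISA bead assay after 16 h compound exposure of THP-1 cells; compounds (final up to 57.5 uM) added 1 h before LPS (250 ng/mL) and ATP (1.25 mM) stimulation; lower signal means less secretion.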
DT40 TDP1 CPT: DT40-hTDP1 cell growth loss with CPT. chicken DT40 Tdp1-/-;hTDP1 cells + 20 nM CPT, ATP luminescence, 48 h. Potency, µM (highest dose often 46.2 µM), for inactives: at the top dose activity change, negative = growth inhibition, most hits filed as inhibitors. hit rate 12% among 420,000; note: potency is the fitted concentration of half-maximal effect; nearly all actives have a fitted effect of over 55% in size
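Cell growth measured by CellTiter-Glo luminescence after a minimum 48 h, 37 C compound exposure with 20 nM CPT in Tdp1-knockout DT40 cells stably expressing hTDP1, seeded 400/well; qHTS titration format.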
* hit, by the source's call; i = inactive; ? = inconclusive; nt = no result shown; [ ] = another dose, or the depositor's remark. Unless noted, calls come from the whole dose curve; as a rule, active = well fitted curve in the direction sought with a large enough effect; inconclusive = small, poorly fitted or top-dose-only effect, or another doubt; inactive = no such curve, though single readings can be large; an effect the other way counts as inactive or inconclusive. Unless noted, % is set by controls: 0 for no effect and ±100 for the full control effect.

SMILES | HT1080 IDH1KD tx | HT1080NT lethal | TDP1 cell noCPT | IL-1B inflam inh | DT40 TDP1 CPT
COc1ccc(OC)c(CNC(=O)c2cc(-c3ccc(Cl)s3)nc3ccccc23)c1 | nt | nt | 9.2µM* | nt | 14.6µM*
CC(C)CCn1c(Oc2ccccc2F)nc2c1c(=O)n(C)c(=O)n2C | nt | nt | ? | nt | 18.4µM*
CCOc1ccc(S(=O)(=O)N2CCN(c3ccccc3OC)CC2)c2cccnc12 | -17.8% | -7.2% | 23.1µM* | 1.6 | ?
C[C@@](N)(C(=O)O)c1ccc(S(=O)(=O)O)cc1 | nt | nt | 3.0% | nt | 4.0%
Cc1ccc(S(=O)(=O)N(C)C)cc1-n1c(SCC(=O)Nc2ccc(F)cc2Cl)nc2ccccc2c1=O | -0.4% | -1.1% | 16.4µM* | 13.3 | 20.6µM*
Cc1ccccc1C(=O)NC1CC(C)(C)NC(C)(C)C1 | 28.5% | 8.9% | 0.2% | -5.1 | 1.3%
CCCCn1c(SCC(=O)NCc2ccccc2)nc2ccc(N3CCOCC3)cc2c1=O | -13.3% | 2.7% | 1.46µM* | -8.0 | -20.5%
CCc1ccc(CNC(=O)CN2C(=O)CCn3nc(-c4cn(C)c5ccccc45)cc32)cc1 | nt | nt | -20.9% | nt | 16.4µM*
CCCCSc1nc(C)cc(SCC(=O)N/N=C/c2ccccc2)n1 | -14.8% | -3.0% | ? | 56.2 | ?
CCC1CN(Cc2ccc(COC)o2)Cc2cc(OC)ccc2O1 (stereo not given) | nt | nt | -6.8% | nt | 13.1%[9.04 µM]
COc1cccc2sc(N3CCN(C(=O)CCS(=O)(=O)c4ccc(F)cc4)CC3)nc12 | nt | nt | 7.31µM* | nt | 5.8µM*
CC(C(=O)NCC(=O)Nc1ccc(F)c(F)c1F)N1CCN(c2ccc(O)cc2)CC1 (stereo not given) | ? | ? | 14.6µM* | 26.9 | ?
Cc1ccc(C(NC(=O)NCCCN2CCOCC2)=C(Cl)Cl)cc1F | -0.7% | -20.7% | 12.6µM* | -51.2* | 11.2µM*
CC1(c2nnnn2Cc2ccccc2)CCC(=O)N1CCOc1ccccc1 (stereo not given) | -4.2% | 0.7% | ? | -6.2 | ?
CCOc1ccc2oc(C(=O)OCC(=O)NC3CC3)c(C)c2c1 | 6.2% | 8.3% | -1.1% | 12.3 | -8.1%
Cc1cccc(Cn2nnc3c2C(=O)c2ccccc2C3=O)c1 | ? | ? | 4.61µM* | 10.8 | 9.2µM*
Cc1nccn1-c1cc(C(C)(C)C)nc2c(-c3ccccc3)cnn12 | 18.0% | 12.1% | ? | 0.0 | ?
O=C(Nc1ccc(F)c(Cl)c1)c1cc(C2CCCCN2C(=O)c2ccc3c(c2)CCO3)on1 (stereo not given) | 0.0% | -5.0% | 20.6µM* | -21.2 | 16.4µM*
COc1ccc(N2C(=O)Cc3ccccc3C2=O)cc1 | 16.8% | 23.3% | 13µM* | -13.2 | ?
O=C(O)c1ccccc1-c1ccccc1C(=O)NNc1ccccc1 | ? | -29.8% | 0.6% | 7.8 | -14.5%
COC(=O)c1c(N)sc(Cc2ccccc2)c1C | -1.5% | -1.5% | 24.7% | 3.4 | -10.8%
CC(C)C[C@H](NC(=O)c1[nH]cnc1C(=O)N[C@H](C)c1ccccc1)C(=O)OCc1ccccc1 | -20.3% | -17.2% | 16.4µM* | 29.5 | ?
O=C(NN1C(=O)c2ccccc2NC1c1ccc([N+](=O)[O-])o1)c1ccccc1 (stereo not given) | -15.5% | -15.1% | 16.4µM* | -76.3* | ?
COCCN1C(=O)CS/C1=C(/C#N)C(=O)NCc1ccco1 | -1.7% | 1.3% | 0.5% | -18.2 | -3.6%
COc1ccc2oc(C(=O)NCc3ccccc3CN3CCCC3)c(C)c2c1 | -10.1% | -5.5% | ? | -22.3 | 20.6µM*
SMILES | HT1080 IDH1KD tx | HT1080NT lethal | TDP1 cell noCPT | IL-1B inflam inh | DT40 TDP1 CPT
Cn1c(=N)n(CC(=O)c2ccc(Cl)c(Cl)c2)c2ccccc21 | -6.6% | -7.7% | 16.4µM* | ? | 13µM*
COc1ccc(CCN2CCC(CNC(=O)c3cnn(-c4ccccc4)c3C3CCN(C(=O)OC(C)(C)C)CC3)CC2)cc1 | nt | nt | 8.2µM* | nt | 11.6µM*
COc1cc(/C=C(/C#N)c2nc3ccccc3[nH]2)ccc1OCC(=O)Nc1ccccc1C(C)C | 8.2% | 16.3% | 5.8µM* | 18.5 | 4.61µM*
Cc1ccc2c(c1Br)C(O)(CC(=O)c1ccc(F)cc1)C(=O)N2 (stereo not given) | nt | nt | ? | nt | -16.0%
CCc1cccc(C)c1NC(=S)NCc1cccn1C | 8.9% | 9.7% | ? | -3.5 | 20.6µM*
O=C1ON=C(c2ccccc2)/C1=C/c1ccccc1 | 0.4% | 12.1% | -33.3% | -75.5* | -0.2%
COc1cccc(N2CC(NS(=O)(=O)c3ccc4ccccc4c3)CC2=O)c1 (stereo not given) | -10.8% | -7.4% | 29.1µM* | -25.7 | -15.0%
O=C(c1ccc2c(c1)N(Cc1ccc(F)cc1)C(=O)c1ccccc1S2(=O)=O)N1CCCC1 | nt | nt | 16.4µM* | nt | 23.1µM*
CC(C)(C)c1ccc(C(=O)Nc2cccc([N+](=O)[O-])c2)cc1 | -7.0% | -16.7% | 18.4µM* | -98.3* | 16.4µM*
CCN(CC)c1ccc(/C=N/NC(=O)c2nnn(-c3nonc3N)c2CN(C)C2CCCCC2)cc1 | -3.0% | -3.4% | ? | -12.6 | 3.9%
COc1cccc(Oc2ccc(C(F)(F)F)cc2N)c1 | -19.2% | -13.0% | -6.7% | -69.5* | -26.5%
COc1cccc2sc3ccc(C#CC4(N)CCCCC4)cc3c(=O)c12 | -14.4% | -14.6% | 14.6µM* | -61.1* | 16.4µM*
CCCn1c(SCC(=O)Nc2nc(-c3ccc(OC)cc3)cs2)nc2c1c(=O)n(C)c(=O)n2C | -1.6% | -0.9% | ? | -2.3 | ?
CC(C(=O)Nc1ccc(N2CCOCC2)cc1)N1C(=O)NC(C)(C)C1=O (stereo not given) | 2.2% | 0.0% | -0.6% | -0.5 | -2.1%
Cc1cccc(S(=O)(=O)NC(=O)C2(C)CCN2C(=O)c2sccc2C)c1 (stereo not given) | 4.6% | 1.4% | -8.6% | 4.2 | -6.7%
N#CCCN(C(=O)COC(=O)CCc1nc2ccccc2c(=O)[nH]1)c1ccc(F)cc1 | -0.3% | -3.8% | ? | -0.8 | ?
COc1ccc(-c2cc3c(o2)CCCC3OCCN2CCOCC2)cc1 (stereo not given) | -17.6% | -11.6% | ? | 4.6 | ?
COCCCNC(=O)CSc1nc2c(sc3ccccc32)c(=O)n1CCc1ccccc1 | nt | nt | -19.6% | nt | -16.9%
COc1cc(/C=C2\SC(=S)N(CCC(=O)N3CCN(C)CC3)C2=O)cc(OC)c1OC | -0.5% | -0.5% | 14.6µM* | -29.2 | ?
CC(C)C(C(=O)Nc1nccs1)c1ccc(Cl)cc1 (stereo not given) | 10.3µM* | ? | ? | 0.0 | ?
COc1ccc(C(C(=O)Nc2ccc(F)cc2)N2CCN(C(=O)c3ccco3)CC2)cc1 (stereo not given) | -8.2% | -14.7% | -15.3% | 11.9 | -1.4%
COc1ccc(/C=C(/NC(=O)c2ccco2)C(=O)N2CCCCC2)cc1 | -2.9% | 16.5% | 5.8% | 16.2 | -5.7%
COc1ccc(NC(=O)C2CCCN(c3nn4c(=O)cc(C)nc4s3)C2)cc1 (stereo not given) | -3.3% | -5.5% | ? | -12.3 | -8.6%
CC1CCCN(CCCNC(=O)C2CCCN(c3ncnc4c3nc3n4CCCCC3)C2)C1 (stereo not given) | 1.9% | -1.9% | -18.0% | -0.2 | 5.6%
CCc1cc(C(=O)N=Nc2c(O)[nH]c3c(Br)cc(Br)cc23)c2ccccc2n1 | -12.0% | ? | ? | 50.9 | 20.6µM*
Cn1nc(C(=O)Nc2cccc(S(=O)(=O)N3CCOCC3)c2)c2ccccc2c1=O | -2.1% | -10.0% | -1.8% | 0.0 | -29.8%
